Compounds with a hit are over-represented: about 21% of the library has one in this group of screens.
Pf growth 48h – Primary qHTS for delayed death inhibitors of the malarial parasite plastid, 48 hour incubation | 310,000 compounds, 5.9% hits | AID 504832, 2011 | Potency, µM (series often up to 28.7 µM), usual class: inhibitors | P. falciparum luciferase growth in erythrocytes, 48 h
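Parasite viability was followed by luminescence of a genomically integrated firefly luciferase. Cultures held 0.1% parasitemia at 2% hematocrit (final), incubated under 5% CO2 at 37 C.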
HCMV antiviral – qHTS Assay for inhibitors of the human cytomegalovirus (HCMV). 410,000 compounds, 4.5% hits. AID 1259415, 2018. HFF cells, HCMV-luciferase reporter, 72 h; hits give low values. activity change, negative = inhibition, % at 57.5 µM; in the data active = activity change below about -60%; inconclusive = no clear call, values can overlap the other calls; inactive = above about -39%
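Inhibition of viral replication was scored as loss of reporter luminescence in HFFs infected with HCMV-luciferase (MOI 1 PFU/cell) for 72 h; compounds tested at 2 doses, normalized to buffer and Salinomycin controls.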
HCV inh – qHTS Assay for Inhibitors of Hepatitis C Virus (HCV); Huh7.5.1 HCVcc-Cre infection, luciferase reporter, 44 h; Potency, µM (series often up to 41.8 µM), actives largely listed as inhibitors; 340,000 compounds, 3.4% hits
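Infectious HCV cell culture screen: compound-treated cells (1,000/well, pre-plated 4 h) are infected with HCVcc-Cre at roughly 0.5 moi and grown 44 h. Infection is quantified by luciferase signal after 15 min substrate incubation at room temperature.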
Cycloheximide cs – Cycloheximide Counterscreen for Small Molecule Inhibitors of Shiga Toxin; 300,000 compounds, 12% hits; AID 2314, 2010; max response, %; cell reporter, cycloheximide protein synthesis inhibition counterscreen; in the data active = max response mostly above about 13%, no sharp cut-off; inactive = mostly below about 14%; note: read at 38.3 µM for the half of the compounds with a filed dose
Shiga inhibitor – A qHTS for Small Molecule Inhibitors of Shiga Toxin; 290,000 compounds, 9.2% hits; inhibition, % at 38.7 µM; Vero cells, Shiga toxin protein synthesis inhibition reporter; AID 2315, 2010; in the data active = inhibition mostly above about 28%, no sharp cut-off; inactive = mostly below about 43%
Pf growth 96h – Primary qHTS for delayed death inhibitors of the malarial parasite plastid, 96 hour incubation. Potency, µM (doses to about 28.7 µM), usual class: inhibitors. P. falciparum luciferase reporter growth, 96 h. 320,000 compounds, 6.9% hits
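Readout is luminescence from an integrated firefly luciferase in P. falciparum. Red cells, 2% hematocrit and 0.05% parasitemia final, were cultured with compound through two parasite generations (96 hours) at 37 C, 5% CO2.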
Hits are given with their value; i = inactive; ? = inconclusive; nt = not tested or not shown; [ ] = dose if it differs, or a comment. Unless noted, calls come from the whole dose curve; as a rule, active = well fitted inhibition curve with a large enough effect; inconclusive = small, poorly fitted or top-dose-only effect, or another doubt; inactive = no such curve, though single readings can be large or run the other way.

SMILES	Pf growth 48h	HCMV antiviral	HCV inh	Cycloheximide cs	Shiga inhibitor	Pf growth 96h
CC(=NNC(=S)N1CCC1)c1ccccn1	nt	-101	1.3µM	nt	nt	nt
OC(CNCCc1ccccc1)COc1ccc(OCC(O)CNCCc2ccccc2)cc1 (stereo not given)	1.7µM	-77	?	i	i	3.7µM
COc1ccc(C)c2sc(NC(=O)C3CC3)nc12	i	i	i	i	i	i
O=C(c1ccc2c3c(cccc13)CC2)C1CCCN(Cc2ccc(OCCO)cc2)C1 (stereo not given)	6.6µM	i	i	i	i	i
N#CC(=C1CCCC1)c1nc(-c2cc3ccccc3oc2=O)cs1	i	i	i	32	51	i
COc1cccc(NC(=O)C2(C)CCCN2C(=O)C(C)C)c1OC (stereo not given)	nt	i	nt	nt	nt	nt
c1cc2nnnn2nc1N1CCCCC1	i	i	i	i	i	i[5.75 µM]
O=C(Cc1ccc(F)cc1)Nc1ccc(F)c([N+](=O)[O-])c1	i	i	i	i	i	?
CCC(=O)Nc1nc2ccccc2n1Cc1ccc(Cl)cc1	?	-76	?	i	i	i
CCc1ccc(S(=O)(=O)c2cn(C)c3cc(N4CCC(C)CC4)c(F)cc3c2=O)cc1	nt	i	nt	nt	nt	nt
CCn1c(C)cc(C(=O)CSc2nnc(-c3ccco3)o2)c1C	i	i	i	nt	nt	i
N#CC(=C1CCCC1)c1nc(-c2ccccc2O)cs1	i	nt	?	54	106	i
CC(C)c1ccc(S(=O)(=O)NCc2ccc3c(c2)OCO3)cc1	i	i	i	i	i	10µM
CC(C)C[C@@H](COCc1ccc(F)cc1)N1CCN(C(=O)c2cccc(C(F)(F)F)c2)CCC1=O	nt	i	nt	nt	nt	nt
C/C1=C\[C@@H](C)C/C=C/[C@H]2[C@@H]3O[C@]3(C)[C@@H](C)[C@H]3[C@H](Cc4c[nH]c5ccccc45)NC(=O)[C@]32C(=O)/C=C/C(=O)[C@@H]1O	0.29µM	nt	i	i	i	i
O=C(c1cccc(N2C(=O)C3CC=CCC3C2=O)c1)N1CCCCCC1 (stereo not given)	i	i	i	i	i	0.17µM
CCSc1nn(CC(=O)Nc2cccc(Cl)c2)c(N)c1S(=O)(=O)c1ccc(OC)cc1	nt	i	nt	nt	nt	nt
Cc1ccccc1-c1cc(C(=O)NCc2cccc(Br)c2)n(CC2CC(c3cccnc3)=NO2)n1 (stereo not given)	nt	i	?	nt	nt	nt
COc1ccc(NC(=O)N2CCc3ccccc3C2)cc1	i	i	i	63	78	?
CCOc1ccc(S(=O)(=O)N2CCCCC2)c2ccccc12	i	i	?	i	i	?
O=C(NCCc1nc2ccccc2[nH]1)c1ccco1	i	i	i	i	i	i
Oc1ccc(NCc2ccccc2OCc2ccccc2F)cc1	10µM	?	i	i	i	?
OC[C@@H](O)C(O)[C@@H](O)CO (stereo not given in full)	nt	nt	nt	i	i	nt
CCOC(=O)[C@]12Cc3c(cc(OC)c(OC)c3OC)[C@H]1N(C(C)C)C(=O)c1ccccc12	nt	-100	nt	nt	nt	nt
C=CCn1c(SCc2nc3ccccc3c(=O)[nH]2)nc2scc(C3CC3)c2c1=O	?	i	i	i	i	i
SMILES	Pf growth 48h	HCMV antiviral	HCV inh	Cycloheximide cs	Shiga inhibitor	Pf growth 96h
S=c1nc2[nH]c3ccccc3c2n[nH]1	nt	i	i	nt	nt	nt
O=C(Nc1ccc(Cl)cc1)Nn1cnnc1	i	i	i	i	i	i
O=C(O)CCc1nn2c3ccccc3n(Cc3ccccc3F)c2nc1=O	i	i	i	i	i	i
Cc1ccc2nc(-c3ccc(O)c(O)c3)cn2c1	i	i	i	i	nt	i
Cc1ccc(NC(=O)COc2ccc3c(c2)CCC3)nc1	i	i	i	nt	nt	i
CC(=O)OC(C)(C)/C=C/C(=O)[C@](C)(O)[C@H]1[C@H](O)C[C@@]2(C)[C@@H]3CC=C4[C@H](C[C@H](O)C(=O)C4(C)C)[C@]3(C)C(=O)C[C@]12C	3.7µM	nt	i	i	i	3.3µM
CC1=Nc2ccccc2N=C(NC(=O)/C=C/C(=O)O)C1c1ccccc1 (stereo not given)	i	i	i	40	77	i
Cn1c(=NC(=O)c2ccc(S(=O)(=O)N3CCCc4ccccc43)cc2)sc2cc(S(C)(=O)=O)ccc21	?	i	i	i	i	?
CC(=O)C1=C(C)NC(=O)CC1c1ccc(F)cc1 (stereo not given)	i	i	i	i	i	i
COc1cc(NC(=O)CCc2nnc3ccc(N4CCC(C)CC4)nn23)cc(OC)c1	i	i	i	i	i	1.9µM
CCc1c(C)nc2ncnn2c1NCCc1ccc(OC)cc1	?	-92	5.6µM	i	i	?
CC(Sc1ncc(S(=O)(=O)c2ccc(C(C)C)cc2)c(N)n1)C(=O)Nc1ccccc1 (stereo not given)	nt	-74	nt	nt	nt	nt

Bioassay records deposited in PubChem BioAssay by National Center for Advancing Translational Sciences (NCATS).
